Bioassay records: PubChem BioAssay, Broad Institute
NOMO-1 viab: STK33 inhibitor candidate reducing NOMO-1 cell viability | 37,000 compounds, 7.5% hits | NOMO-1 AML viability, CellTiter-Glo luminescence, 72 h | inhibition, % (no concentration beside the values); in the data active means inhibition above about 80%; inconclusive means no clear call, values can overlap the other calls
MITF inhib: inhibitors of MITF; TRPM1 promoter luciferase, luminescence, 24 h; inhibition, % (no concentration beside the values); 37,000 compounds, 0.28% hits; in the data active means inhibition above about 85%; inconclusive means no clear call, values can overlap the other calls; inactive means below about 68%;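 further: human melanocyte line stably carrying TRPM1 promoter luciferase reporter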
Shh pathway inh: blocks Sonic Hedgehog signaling | 22,000 compounds, 2.1% hits | Shh-LIGHT2 Gli-luciferase reporter, 30 h | AID 2313 | inhibition, % (concentration not given with the values);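 active means mean inhibition across valid replicates above about 65%, limit read from the data; inconclusive means mean under the limit, yet half or more replicates past it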;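 further: pathway switched on by Shh-conditioned medium diluted 1 in 25 in low serum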
The depositor's hits bear a star; ? = inconclusive; / = no result shown; ! = a repeat was not active. This is a sample that favours compounds with a hit; in the whole collection about 7.9% have one here.

SMILES	NOMO-1 viab	MITF inhib	Shh pathway inh
C[C@@H]1CN([C@@H](C)CO)C(=O)Cc2cc(NC(=O)CCCCCC(=O)Nc3ccccc3N)ccc2O[C@@H]1CN(C)C(=O)Nc1ccccc1	4	-2	/
C[C@@H]1CN([C@H](C)CO)C(=O)c2cccc(NC(=O)c3ccc(-c4nccs4)cc3)c2O[C@H]1CN(C)Cc1ccc(C(F)(F)F)cc1	84*	52	24
O=C(CSc1nnc(-c2cccs2)n1-c1ccc(Cl)cc1)c1ccc(Cl)cc1	22	-7	/
CNC[C@H]1Oc2c(NC(=O)C3CCCCC3)cccc2C(=O)N([C@@H](C)CO)C[C@H]1C	-3	-3	19
C[C@@H]1CN([C@H](C)CO)C(=O)Cc2cc(NC(=O)Nc3ccc(C(F)(F)F)cc3)ccc2O[C@H]1CN(C)Cc1ccc(Oc2ccccc2)cc1	112*	-2	/
C[C@H](CO)N1C[C@H](C)[C@H](CN(C)Cc2ccc(-c3ccccc3)cc2)Oc2c(NC(=O)C3CC3)cccc2C1=O	50	-5	16
O=C(NCCc1nc2ccccc2[nH]1)c1ccc(-c2ccccc2)cc1	31	28	/
COc1ccc(NC(=O)CSc2ncnc3sc(-c4ccccc4)cc23)cc1Cl	-7	10	/
COc1ccc(NC(=O)c2ccc(OC(C)C(=O)Nc3ccccc3C(F)(F)F)cc2)cc1Cl (stereo not given)	39	30	/
Cc1cc2nc(Sc3c([N+](=O)[O-])nc(C)n3Cc3ccccc3)[nH]c2cc1C	107*	32	/
C[C@@H]1CN([C@H](C)CO)C(=O)c2cccc(NS(=O)(=O)c3ccc(Cl)cc3)c2O[C@@H]1CN(C)Cc1ccc(C(=O)Nc2ccccc2N)cc1	126*	0	/
NC(=NCc1ccccc1)NC(=O)c1nc(Cl)c(N)nc1N	91*!	9	69*!
Cn1cnc([N+](=O)[O-])c1Sc1ncnc2nc[nH]c12	119*	23	22
C[C@@H]1CN([C@H](C)CO)C(=O)c2cc(NS(=O)(=O)c3ccc(Cl)cc3)ccc2O[C@H]1CN(C)Cc1ccc(Cl)c(Cl)c1	19	-13	/
CC1(C)CC(=O)C=C(Sc2nc3cc(Cl)ccc3s2)C1	120*	?	?
C[C@H](CO)N1C[C@H](C)[C@@H](CN(C)S(=O)(=O)c2ccccc2)Oc2ccc(N(C)C)cc2C1=O	31	-1	8
C=C1C(=O)O[C@@H]2/C=C(\CO)CCC/C(C)=C/[C@H](O)C12 (stereo not given in full)	116*	2	-20
COc1cc(OC)c(-c2c(OC)cc(OC)cc2OC)c(OC)c1	16	-2	-39
CC(=O)NC(=O)NCc1ccccc1	-3	4	/
COc1cc(N)c(Cl)cc1C(=O)O	25	11	/
CCOc1ccc(Cl)cc1S(=O)(=O)n1cnc2ccccc21	114*	33	/
CCOC(=O)CSc1sc(C(=O)OCC)c2c1S(=O)(=O)N(C)c1ccccc1-2	120*	12	-12
NC(=O)NC(=O)Cc1ccccc1	27	-11	3
C[C@@H]1CN([C@H](C)CO)C(=O)c2cccc(NC(=O)Nc3ccc(C(F)(F)F)cc3)c2O[C@H]1CN(C)C(=O)NC1CCCCC1	75	32	-5
Cc1ccc(NC(=O)CSC2CC(=O)N(c3ccc(Br)cc3)C2=O)cc1Cl (stereo not given)	8	-4	/
SMILES	NOMO-1 viab	MITF inhib	Shh pathway inh
C[C@@H]1CN([C@H](C)CO)C(=O)c2cccc(NS(=O)(=O)c3ccccc3)c2O[C@@H]1CN(C)Cc1ccc(C(=O)Nc2ccccc2N)cc1	128*	17	/
COc1cccc(NC(=O)CSc2nnc(-c3ccccc3)n2-c2ccc(Cl)cc2)c1	29	19	/
O=C(CSc1nnc2ccc3ccccc3n12)Nc1nsc(-c2ccc(Cl)cc2)n1	0	-7	/
CCOc1ccccc1NC(=O)CSc1cc(C)c2cccc(C)c2n1	20	27	/
O=C(CSc1nc2ccc([N+](=O)[O-])cc2s1)Nc1ccc(Br)cc1Cl	18	15	/
Cc1ccc(S(=O)(=O)Nc2ccc3c(c2)C(=O)N([C@H](C)CO)C[C@@H](C)[C@@H](CN(C)C(=O)Nc2c(C)noc2C)O3)cc1	16	3	/
COC(=O)c1ccc(NC(=O)CN(c2ccccc2Br)S(C)(=O)=O)cc1	15	0	/
Cc1ccc(-n2c(SCC(=O)Nc3ccc(Br)cc3)nnc2-c2ccco2)cc1	26	15	/
COc1cc(-c2oc3cc(O)c(OC)c(O)c3c(=O)c2OC)ccc1O	120*	-38	-56
COC(=O)c1ccc(NC(=O)CN(c2ccc(F)cc2)S(C)(=O)=O)cc1	18	-32	/
CC(C)NC(=O)Nc1ccc2c(c1)C(=O)N([C@H](C)CO)C[C@@H](C)[C@H](CN(C)Cc1ccc(-c3ccccc3)cc1)O2	84*	-6	14
C[C@H]1CN([C@@H](C)CO)C(=O)Cc2cc(NC(=O)Nc3ccc(C(F)(F)F)cc3)ccc2O[C@H]1CN(C)C(=O)Nc1ccc2c(c1)OCO2	2	-13	-23
Cc1ccc(S(=O)(=O)Nc2ccc3c(c2)CC(=O)N([C@H](C)CO)C[C@H](C)[C@H](CN(C)Cc2ccc(Cl)c(Cl)c2)O3)cc1	100*	-14	/
C[C@@H]1CCCCO[C@@H](CN(C)C(=O)Nc2ccc(C(F)(F)F)cc2)[C@@H](C)CN([C@H](C)CO)C(=O)c2cc(NC(=O)Nc3ccc(C(F)(F)F)cc3)ccc2O1	77	-9	61
C[C@@H]1CN([C@@H](C)CO)C(=O)c2cc(NC(=O)Nc3cccc4ccccc34)ccc2O[C@H]1CN(C)CC1CCCCC1	56	-14	34
C[C@H]1CN([C@@H](C)CO)C(=O)Cc2cc(NC(=O)Nc3ccccc3)ccc2O[C@H]1CN(C)S(=O)(=O)c1ccccc1	39	0	-5
O=C(CCN1C(=O)C2C3C=CC(C4CC34)C2C1=O)Nc1ccc(Br)cc1Cl (stereo not given)	10	-34	/
COc1cc2oc(-c3ccccc3)cc(=O)c2c(OC)c1OC	7	-52	-14
CCCC(=O)Nc1nc2c(ncn2C2O[C@H]3COP(=O)(O)O[C@@H]3[C@@H]2OC(=O)CCC)c(=O)[nH]1 (stereo not given in full)	5	-4	-20
COc1ccc(S(=O)(=O)Nc2cccc3c2O[C@@H](CN(C)Cc2ccc(Cl)c(Cl)c2)[C@@H](C)CN([C@H](C)CO)C3=O)cc1	115*	46	115*
C[C@@H]1CN([C@H](C)CO)C(=O)Cc2cc(NC(=O)CCCCCC(=O)Nc3ccccc3N)ccc2O[C@@H]1CN(C)Cc1ccc(Cl)c(Cl)c1	137*	49	/
Cc1ccc(NC(=O)COc2ccc(I)cc2)c(C(=O)O)c1	15	-11	/
